Here are results for 30 compounds from PubChem BioAssay AID1949 (Southern Research Institute, 2009).

One may read the inhibition as the drop in the measured response relative to a control, in per cent.

Hit rate of the full screen: of about 100,000 compounds, about 1,600 (1.6%) were called active. Roughly 3% stayed inconclusive and do not appear here. How the calls were made is not given here. Not all results are given here.

This experiment can be described thus: Mycobacterium tuberculosis H37Rv growth inhibition, cell based, confirmatory dose response (AID 1949).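 On inhibition: bacteria grown 7 days with compound before Alamar blue readout; 0% = untreated bacteria wells and 100% = bacteria with saturating antibiotic.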 As to conditions: M. tuberculosis H37Rv growth inhibition; hits give high values.
As for `Cc1c(Cl)cccc1N1CC(O)=C(c2nc3ccccc3s2)C1=N`, the inhibition is 3.11% (inactive).
Consider `COC(=O)c1noc(-c2ccc(F)cc2)n1`, for which the inhibition result is “inactive”.
`O=S(=O)(NCCC1=CCCCC1)c1ccccc1`: the inhibition entry was “inactive”.
Regarding `O=C1OCCC1Sc1nnc(-c2ccc(Br)cc2)o1` (stereo not given), the inhibition result was “inactive”.
On to `CC(=O)Nc1ccc(NC(=O)C(C)Oc2ccc(Cl)c(C)c2)cc1` (stereo not given), for which the inhibition entry is “inactive”.
For `CCOc1ccccc1OCCOCCNCc1ccccc1`, the inhibition entry is “inactive”.
Regarding `CCN(C(=O)c1ccccc1Br)c1ccccc1C`, the inhibition was 8.56% (inactive).
With `Fc1c(F)c(F)c(Cn2ccc(NC(=S)Nc3ccccc3C(F)(F)F)n2)c(F)c1F`, the inhibition entry was “inactive”.
`Cc1nc(SCc2cccc(C(=O)O)c2)nc2c1CCCC2`: the inhibition entry was “inactive”.
`O=C(O)c1ccccc1-c1nc(-c2ccccc2F)no1`: the inhibition entry is “inactive”.
On to `S=C(NCc1ccccc1)Nc1c(Cl)cccc1Cl`, for which the inhibition entry is “inactive”.
`CC1(C)CC(=O)CC(C)(C)N1OC(=O)c1ccncc1`: the inhibition result was “inactive”.
On to `CCOC(=O)c1ccc(NC(=O)CSc2nnc(-c3ccccc3Cl)n2CC)cc1`, for which the inhibition result was “inactive”.
Consider `CCOc1cc(C)c(S(=O)(=O)NCc2cccnc2)cc1C`, for which the inhibition result was “inactive”.
In the case of `COc1cc(S(=O)(=O)NC2CCCCC2)ccc1Cl`, the inhibition entry was “inactive”.
Regarding `CCOC(=O)c1ccc(COC(=O)c2ccc(C=O)cc2)cc1`, the inhibition was 2.19% (inactive).
For the compound `CCn1c(CNC(=O)c2cccs2)nnc1SCC(=O)Nc1ccc(Br)cc1F`, the inhibition result was “inactive”.
The entry for `CCc1cccc(C)c1NC(=O)CN(c1cccc(Br)c1)S(C)(=O)=O` is “inactive”; for `CC(C)CNC(=O)c1ccccc1NC(=O)CCSc1ccccc1` it is “inactive”; for `O=C1C2C3C=CC(C3)C2C(=O)N1CCC(=O)N1c2ccccc2Sc2ccccc21` (stereo not given) it is “inactive”.
Turning to `COc1cccc2cc(-c3nnc(SCC(=O)Nc4cccc(SC)c4)n3C)oc12`, the inhibition was 1.86% (inactive).
As for `CCOc1ccc(N(CC(N)=O)S(=O)(=O)c2ccc(OC)c(OC)c2)cc1`, the inhibition result was “inactive”.
The value for `COC(=O)c1ccc(NC(=O)CN(Cc2ccccc2)S(C)(=O)=O)cc1` was “inactive”.
As for `O=S(=O)(c1cccc(S(=O)(=O)N2CCCC2)c1)N1CCCC1`, the inhibition result was “inactive”.
The value for `COc1ccc([N+](=O)[O-])cc1NC(=O)C1CC(=O)N=C(N)S1` (stereo not given) was 0.16% (inactive); that for `COc1ccc(N(CC(=O)Nc2ccc(F)cc2F)S(=O)(=O)c2ccc(C)c([N+](=O)[O-])c2)cc1` was “inactive”; that for `O=S(=O)(c1ccccc1)c1ccc(COc2cccc3cccnc23)cc1` was 1.33% (inactive).
On to `COc1ccc(CNC2C3CC4CC(C3)CC2C4)cc1` (stereo not given), for which the inhibition result was “inactive”.
For `COC(=O)c1ccc(SC2CCCCC2)c([N+](=O)[O-])c1`, the inhibition entry is “inactive”.
In the case of `C=CCn1c(COc2ccc(C)cc2OCC)nnc1SCC(=O)Nc1cc(C(F)(F)F)ccc1Cl`, the inhibition was 1.26% (inactive).
